Rows were chosen to be rich in hits. Some 2.9% of all compounds tested hit in one or more screens of this group.
NadD inh = inhibitors of S. aureus NadD, primary screen, biochemical, colorimetric, uHTS; AID 602399, 2012; purified NadD enzyme, colorimetric absorbance read-out; actives 0.78% (n = 360,000); Nicotinate-nucleotide adenylyltransferase NadD (Staphylococcus aureus N315); inhibition, % at 20 µM; in the data active means inhibition above about 26%
Beta2AR agonist = beta2AR agonists driving receptor internalization, primary screen, cell-based, FAP fluorogen, flow cytometry; Beta-2 adrenergic receptor (Homo sapiens), P07550; Am2.2-beta2AR cells; response, % (test concentration not listed); actives 0.43% (n = 340,000);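 active means response above a set limit, near 3 SD of response in nonfluorescent compounds, cut at about 42% in these data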
GRK2 aptamer HTS = compounds blocking aptamer binding on GRK2 – biochemical, human GRK2, bead flow cytometry, HTS, primary screen. inhibition of aptamer binding, % at 10 µM. actives 0.59% (n = 330,000). Beta-adrenergic receptor kinase 1 (Homo sapiens), P25098. FAM-aptamer displacement from GRK2;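 active means inhibition of aptamer binding above 40%, roughly 3 SD of noise, on plates passing a quality check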;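 further: median bead fluorescence of bound FAM aptamer so fluorescent compounds give negative values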
PP1 counter = PP1-alpha phosphatase inhibitors, primary screen, counter-screen for PP5 inhibitor project, biochemical, fluorescence, OMFP substrate, single point. actives 0.9% (n = 320,000). purified PP1alpha. inhibition, % at 6.7 µM. Serine/threonine-protein phosphatase PP1-alpha catalytic subunit (Homo sapiens), P62136;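 active means inhibition above the mean inhibition of all tested compounds plus 3 SD, computed separately for each screening campaign, cut at about 15% in these data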
Target sequence (P62136 whole entry, looked up): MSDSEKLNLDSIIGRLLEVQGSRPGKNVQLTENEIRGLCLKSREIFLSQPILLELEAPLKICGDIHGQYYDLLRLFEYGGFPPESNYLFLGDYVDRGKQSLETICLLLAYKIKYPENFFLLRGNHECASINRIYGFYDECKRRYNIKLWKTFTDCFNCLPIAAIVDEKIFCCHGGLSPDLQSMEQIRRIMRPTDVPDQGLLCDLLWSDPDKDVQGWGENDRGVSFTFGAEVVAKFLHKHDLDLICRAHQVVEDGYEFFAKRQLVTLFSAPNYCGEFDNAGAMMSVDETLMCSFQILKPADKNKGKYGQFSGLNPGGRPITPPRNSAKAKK
Granule exo inh = LAMP-1 surface exposure blockers, TALL-104 cells – cell-based, flow cytometry, MLPCN library, primary screen; TALL-104 LAMP-1 surface exposure; cells stimulated with thapsigargin and PMA; inhibition, % at 10 µM; actives 0.66% (n = 360,000);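 active means inhibition above about 55%, limit read from the data; inconclusive means no clear call, values can overlap the other calls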
PP1 confirm = PP1 phosphatase inhibitors, confirmation, biochemical, fluorescence, OMFP substrate, triplicate | shares compounds with PP1 counter | purified PP1alpha | inhibition, % at 6.7 µM | actives 52% (n = 1,900);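 active means mean PP1 inhibition above a set limit taken from the earlier primary screen, cut at about 15% in these data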
PP5 counter = PP5 phosphatase inhibition by PP1 hits, confirmation, counter-screen for PP1 inhibitor project, biochemical, fluorescence, triplicate. actives 4% (n = 1,900). purified PP5c, OMFP fluorescence. inhibition, % at 6.7 µM. shares compounds with PP1 counter;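 active means mean PP5 inhibition over triplicate wells above about 9.5% taken from the earlier PP1 screen, limit read from the data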
* = called active by the depositor; ? = inconclusive; nt = no result given.

SMILES | NadD inh | Beta2AR agonist | GRK2 aptamer HTS | PP1 counter | Granule exo inh | PP1 confirm | PP5 counter
CCOC(=O)C1=CCC(c2cc3ccccc3[nH]2)NC1 (configuration not stated) | nt | nt | nt | nt | -0.7 | nt | nt
COc1ccc(/C=C2/C(=O)N(c3nc4ccccc4s3)N=C2CSc2ccc(Cl)cc2)cc1 | 73.4* | 23.5 | 4.0 | 31.1* | -0.5 | 9.0 | 0.1
Cc1nc(Nc2cnc(/C=C/c3cc(C(=O)Nc4cccc(C(F)(F)F)c4)ccc3C)cn2)cc(N2CCNCC2)n1 | nt | nt | 0.0 | 22.8* | nt | -6.4 | -2.0
Cc1cc(N/N=C/c2ccc(Cl)cc2)nc(NCc2ccccc2)n1 | -0.3 | 11.9 | nt | 18.6* | 7.8 | 1.6 | -1.4
Cc1ccc(CNC(=O)c2ccc(N3CCC4(CC3)CC(c3ccccc3)=NO4)c(NC(=O)c3cccc(C)c3)c2)cc1 | 7.6 | -2.9 | 0.0 | -0.1 | 9.5 | nt | nt
Cc1cc(Cl)ccc1NC(=S)NCCC(c1ccccc1)c1ccccc1 | -2.4 | -2.6 | 0.0 | 18.1* | 1.6 | -1.7 | 0.7
CCOC(=O)c1c(-c2cccs2)csc1NC(C)=O | -3.6 | 12.3 | 1.0 | 0.0 | 0.4 | nt | nt
Cc1cc(-c2ccc3ccccc3c2)n2ncnc2n1 | -4.6 | 13.4 | 1.0 | -1.3 | -4.8 | nt | nt
Cc1cccnc1NC1(C(F)(F)F)N=C2SCCN2C1=O (configuration not stated) | -1.5 | 3.6 | 4.0 | -1.7 | 1.2 | nt | nt
CCn1c(C)nc2cc(NC(=O)Nc3cccc(C(C)=O)c3)ccc21 | -4.5 | -3.1 | 0.0 | -1.3 | -6.7 | nt | nt
O=C(Nc1ccc(S(=O)(=O)N2CCCCCC2)cc1)c1[nH]ncc1[N+](=O)[O-] | 5.5 | 18.0 | 1.0 | 57.8* | -0.1 | 16.2* | -4.2
COc1ccc(Cl)cc1NC(=O)CN1CCN(Cc2ccccc2)CC1 | -9.6 | -3.1 | nt | -4.1 | 38.4 | nt | nt
CCOC(=O)c1cnc(-n2nc(C)cc2C)nc1Nc1ccc(OC)cc1 | 8.6 | -13.9 | 6.0 | 8.8 | -1.7 | nt | nt
Cc1onc(-c2ccccc2)c1-c1nnc(CN2CCN(S(=O)(=O)c3ccccc3)CC2)o1 | 1.1 | 3.6 | 0.0 | 0.8 | 0.8 | nt | nt
Cc1nc(SC(C)C(=O)Nc2cccc(C(F)(F)F)c2)c2c(C)c(C(=O)O)sc2n1 (configuration not stated) | 1.9 | 0.7 | 7.0 | 45.0* | 4.0 | 15.2* | -5.0
O=C(O)c1cc(-c2cc3ccccc3o2)nn1-c1ccccc1 | 6.8 | -3.5 | 0.0 | 45.4* | 22.2 | 45.4* | -2.0
O=C(O)c1cccc(N2CCCC2=O)c1 | 3.1 | -1.0 | 0.0 | -2.5 | -2.1 | nt | nt
O=C(C1=C(O)C(=O)N(CCN2CCOCC2)C1c1ccc(Br)cc1)c1cc2ccccc2o1 (configuration not stated) | 23.7 | 21.7 | 2.0 | 22.8* | -7.5 | 12.0 | 3.4
COc1cccc2cc(C(=O)C3=C(O)C(=O)N(CCN4CCOCC4)C3c3ccc(C(C)(C)C)cc3)oc12 (configuration not stated) | 22.0 | 18.0 | 4.0 | 20.7* | -2.8 | 26.9* | 0.6
CCOC(=O)c1cnc(-n2nc(C)cc2C)nc1NCCc1ccccc1 | 11.9 | -8.2 | 0.0 | 57.0* | 8.2 | 50.7* | -1.1
O=S(=O)(Nc1nc2ccccc2nc1Nc1cccc(S(=O)(=O)N2CCCCC2)c1)c1ccccc1 | 25.1 | 20.2 | 0.0 | 25.4* | 12.1 | 19.6* | 3.9
Cc1cccc(C(=O)NC(C(=O)Nc2nc(-c3ccccn3)cs2)C(C)C)c1 (configuration not stated) | -0.2 | -1.2 | 5.0 | 20.6* | -2.5 | 24.9* | -1.5
O=C(OCC(=O)N1CCN(C(=O)c2ccco2)CC1)c1cc(-c2ccco2)nc2ccccc12 | 43.7* | 9.7 | 13.0 | 21.8* | 0.1 | 13.1 | -5.0
O=C(CCN1Cc2ccccc2C1)c1ccc2c(c1)OCCO2 | -3.3 | -1.8 | 2.0 | -1.4 | 40.1 | nt | nt
COCCNC(=O)C1(C)CCCN(Cc2cc3ccccc3o2)C1 (configuration not stated) | 1.5 | nt | nt | nt | -6.2 | nt | nt
SMILES | NadD inh | Beta2AR agonist | GRK2 aptamer HTS | PP1 counter | Granule exo inh | PP1 confirm | PP5 counter
Cc1ccc(C)c(S(=O)(=O)N2CCN(Cc3ccc(O)c4ncccc34)CC2)c1 | 12.3 | -3.8 | 1.0 | 31.4* | 4.0 | 29.9* | -6.8
COc1ccc(CNC(=S)Nc2cc(OC)ccc2OC)cc1 | -3.2 | 3.6 | 0.0 | 62.9* | -0.1 | -2.9 | -5.4
CCC[n+]1c2ccccc2cc2ccccc21 | 8.3 | 13.0 | 11.0 | 25.2* | -19.6 | 20.4* | 0.9
O=C(NNC1=NC2(CCCC2)Cc2ccccc21)c1ccncc1 | -2.6 | -6.2 | 0.0 | 3.5 | 8.8 | nt | nt
COc1ccc(OC)c2sc(N(CCCN(C)C)C(=O)CCS(=O)(=O)c3ccccc3)nc12 | -3.3 | 33.8 | 0.0 | 0.0 | 16.5 | nt | nt
O=S(=O)(c1ccccc1C(F)(F)F)N1CCN(CC(O)COc2ccccc2F)CC1 (configuration not stated) | -6.2 | -15.2 | 2.0 | nt | 1.2 | nt | nt
CCC(C)Sc1cc(-c2nc3ccc(C)cn3c2NCc2ccccc2)ccc1OC (configuration not stated) | 26.4 | 30.8 | 2.0 | 17.8* | 54.1 | 5.0 | 2.5
Cc1ccccc1CCN(C(=O)c1csnn1)C(C(=O)NC1CCCC1)c1ccncc1 (configuration not stated) | -5.2 | 1.3 | 0.0 | -3.9 | 2.4 | nt | nt
CNC(=O)C[C@H]1C(=O)N(Cc2ccccc2)C[C@@H]1Cc1ccccc1 | 4.1 | nt | nt | nt | 0.4 | nt | nt
CC(=O)Nc1ccc(NC(=O)COC(=O)c2ccccc2SCC(=O)N2CCCC2)cc1 | -2.6 | -9.7 | 0.0 | 57.9* | 4.3 | -0.9 | -6.4
COC(=O)c1cc(OC)c(OC)c(OC)c1[N+](=O)[O-] | -2.9 | 14.5 | 0.0 | 3.2 | -13.0 | nt | nt
CC(CCc1ccco1)NC(=O)CCc1nnc2ccc(NCc3ccc(Cl)cc3)nn12 (configuration not stated) | 5.9 | 2.7 | 2.0 | 22.4* | -1.6 | 16.6* | -4.1
CCOc1ccc(NC(=O)CCS(=O)(=O)c2ccc3c(c2)CCCN3C(C)=O)cc1 | -0.1 | -0.9 | 4.0 | 6.5 | 1.0 | nt | nt
COc1ccc2nc3cc(Cl)ccc3c(Nc3cc(CN4CCCC4)c(O)c(CN4CCCC4)c3)c2n1 | -61.8 | nt | 0.0 | 32.4* | 46.4 | 1.2 | -0.9
NC(=O)CC(NC(=O)Cc1cccc2ccccc12)c1ccc(NCCOc2ccccc2)c([N+](=O)[O-])c1 (configuration not stated) | 16.3 | 35.5 | 2.0 | 23.1* | -1.8 | 27.3* | -3.7

Source: PubChem BioAssay
